# Assay outcomes as filed in PubChem.
# Cruzain Triton – cruzain (T. cruzi) inhibition with detergent. purified cruzain, Z-FR-AMC fluorescence, 0.01% Triton. Potency, µM, for the others: max response, negative = inhibition, hits mostly inhibitors. actives 0.43% (n = 200,000);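 note: plate controls were neutral wells for no effect and buffer without enzyme for full effect; nearly all actives have a fitted effect of over 40% in size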
# Target sequence (P25779 123-467 limits assumed): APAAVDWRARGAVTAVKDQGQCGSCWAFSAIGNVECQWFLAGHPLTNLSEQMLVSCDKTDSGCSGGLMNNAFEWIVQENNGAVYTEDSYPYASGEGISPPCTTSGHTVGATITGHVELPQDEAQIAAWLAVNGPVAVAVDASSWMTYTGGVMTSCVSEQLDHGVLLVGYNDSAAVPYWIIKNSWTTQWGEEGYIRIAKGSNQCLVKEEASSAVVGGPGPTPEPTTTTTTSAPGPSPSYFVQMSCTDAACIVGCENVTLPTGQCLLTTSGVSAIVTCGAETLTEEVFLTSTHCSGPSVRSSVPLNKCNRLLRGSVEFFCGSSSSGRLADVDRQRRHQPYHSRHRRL
#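 Purified cruzain (1.5 nM final) was preincubated with compounds for 15 min at room temperature in 100 mM sodium acetate pH 5.5, 5 mM DTT, 0.01% Triton X-100. Reaction started with 2 uM Z-FR-AMC; AMC fluorescence change over 60 s gave activity.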
# Cruzain inh noDet – blocks cruzain activity in detergent-free assay; P25779; purified cruzain, Z-FR-AMC fluorescence, no detergent; Potency, µM, for the others: max response, negative = inhibition, hits mostly inhibitors; actives 2.3% (n = 200,000); AID 1476;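 note: plate controls were enzyme without inhibitor for no effect and buffer without enzyme for full effect; nearly all actives have a fitted effect of over 40% in size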
#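 Detergent-free condition (0.00005% Triton X-100) in acetate buffer pH 5.5 with DTT. 1.5 nM enzyme and compound were pre-mixed 15 min, then 2 uM Z-FR-AMC substrate added; reaction progress from fluorescence change between first and third reads (60 s).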
# Starred values were filed as active, the others as inactive; ? = inconclusive. Sampled rows, rich in hits. Any-hit rate of the full collection: about 2.5%. Calls come from the whole dose curve; as a rule, active = well fitted curve in the direction sought with a large enough effect; inconclusive = small, poorly fitted or top-dose-only effect, or another doubt; inactive = no such curve, though single readings can be large; an effect the other way counts as inactive or inconclusive. Potency is the fitted concentration of half-maximal effect.
SMILES,Cruzain Triton,Cruzain inh noDet
CCOC(=O)c1c(NC(=O)CSc2nc3cc(Cl)ccc3s2)sc(C(C)=O)c1C,-6%,16µM*
COc1ccc2cc(-c3nnc(Nc4ccccc4)s3)c(=O)oc2c1,1%,-8%
Cc1ccc(NC(=O)c2nnn(CC(=O)Nc3ccccc3)c2N)cc1C,6%,?
COc1ccccc1NS(=O)(=O)c1cccc(C(=O)N/N=C/c2ccc3c(c2)OCCO3)c1,-11%,?
CS(=O)(=O)c1sc2nc(-c3cccs3)cc(-c3ccccc3)c2c1N,-18%,20µM*
COc1ccc(-n2c(C(C)n3nc(C)c([N+](=O)[O-])c3C)n[nH]c2=S)cc1 (centres undefined),-2%,-3%
Cc1ccccc1OCc1nc(-c2ccc(NC(=O)c3ccco3)cc2)no1,-5%,2%
COCCCNC(=O)CSc1nc2nc(C)c(Cc3ccccc3Cl)c(C)n2n1,-1%,6%
CCOc1ccc(CCNC(=O)c2cnc3c(-c4ccc(F)cc4)c(C)nn3c2C)cc1OCC,-2%,-1%
COc1ccccc1CNC(=O)c1c(O)c2cc(OC)c(OC)cc2[nH]c1=O,-6%,3.2µM*
Cc1cc(C)nc(NC(=NCCc2c[nH]c3ccccc23)NC(=O)Nc2ccccc2)n1,-3%,?
O=c1c(Oc2ccccc2F)coc2cc(OCc3cnn(-c4ccccc4)c3)ccc12,-4%,-29%
CCOc1ccc(C(=O)c2cnc3ccc(Cl)cc3c2S(=O)(=O)c2ccc(C)cc2)cc1,0%,11%
C/C=C/C(=O)C[C@H]1CC[C@@H](C)[C@@H](CCO)O1,0%,-2%
COc1ccc(NCc2cc3cc4c(cc3n(CC(=O)Nc3ccc(F)cc3)c2=O)OCCO4)cc1,-5%,20µM*
CCc1c(C)sc2c1CCN(C(=O)Nc1cc(Cl)c(OC)cc1OC)C2c1ccccc1 (centres undefined),-1%,6.3µM*
CC(C)c1ccc(OCC(=O)NC(=S)Nc2ccc3c4c(cccc24)CC3)cc1,1%,25µM*
O=C(c1ccco1)N1CCC2(CC1)CN(c1cccc(-c3ccccc3)c1)C2,-1%,11%
Cc1ccccc1NC(C)C(=O)N/N=C/c1ccccc1OCc1cccc(Br)c1 (centres undefined),0%,32µM*
Cc1cccc(N=Nc2ccc(O)c3ncccc23)c1,2%,20µM*
O=S(=O)(O)CCCc1cccc2ccccc12,4%,-1%
COc1ccc(C(OCCN2CCC[C@@H](C(=O)O)C2)(c2ccc(OC)cc2)c2ccc(OC)cc2)cc1,-2%,?
CCC1CN(C(=O)Nc2cc(Cl)c(OC)cc2OC)c2ccccc2O1 (centres undefined),-3%,-6%
COc1ccc(-c2nc3c(C#N)c[nH]n3c2NC2CCCC2)cc1,0%,-18%
Cc1ccc(CNC(=O)c2c(C)oc3ncnc(N4CCOCC4)c23)cc1,-3%,-8%
SMILES,Cruzain Triton,Cruzain inh noDet
CCCCOc1ccc(-c2nc(/C=N/c3nccs3)c(O)o2)cc1,1%,?
COc1ncc2nc(-c3cc(F)cc(F)c3)c(=O)n(CCC#N)c2n1,-6%,-14%
Nc1c(S(=O)(=O)c2ccccc2)c2nc3ccccc3nc2n1/N=C/c1cccc(O)c1,1%,-23%
O=C(Nc1nc2ccc(F)cc2s1)C1CCN(S(=O)(=O)c2cc([N+](=O)[O-])ccc2Cl)CC1,-8%,10µM*
Cc1cccc(OCC(=O)NCc2ccncc2)c1C,-3%,-1%
O=C(Cn1c(=O)nc(-c2ccccc2)c2ccccc21)NCCc1ccccc1,-2%,1%
CCOC(=O)C(NC(=O)NC1CCCCC1)(c1ccccc1)C(F)(F)F (centres undefined),3%,3.2µM*
COC(=O)c1cc2c(cc1NC(=O)c1cnn(-c3ccccc3)c1-n1cccc1)OCO2,-2%,-5%
O=C(NCc1ccccc1Cl)c1ccc2c(O)c(S(=O)(=O)c3ccccc3)c(=O)[nH]c2c1,-7%,-12%
Cc1ccc2oc(=O)c3cc(C(=O)Nc4cc(-c5cccc(F)c5)no4)sc3c2c1,3%,5%
CCOC(=O)c1ccc(NC(=O)Nc2ccn(C)n2)cc1,4%,3%
CCCOc1ccc(-c2nn(-c3ccccc3)cc2/C=C2\SC(N)=NC2=O)cc1C,-5%,13µM*
CCOC(=O)c1c(-c2ccccc2)csc1NC(=O)c1cc2ccccc2oc1=O,-3%,16µM*
COc1cccc(CNc2nc3ccccc3c3nc(-c4cccc(C)c4)nn23)c1,-2%,-15%
COc1ccc(S(=O)(=O)N2CCCCC2)cc1,-2%,5%
Cc1ccc(C(=O)c2ccc([N+](=O)[O-])cc2)cc1,2%,-1%
CC1CCN(c2nc(Cl)nc(Nc3ccc([N+](=O)[O-])cc3)n2)CC1,-8%,-21%
N#C/C(=C\c1cn(Cc2cccc(F)c2)c2ccccc12)C(=O)NCc1ccco1,-6%,-5%
CSc1ccc(/C=C/C(=O)c2ccc(NC(C)=O)cc2)cc1,-14%,?
Cc1nn(-c2ccccn2)c2c1C(c1c(F)cccc1Cl)C1=C(N2)c2ccccc2C1=O (centres undefined),-6%,25µM*
CSc1ccc(C2C(C#N)=C(N)N(c3ccccc3)C3=C2C(=O)CCC3)cc1 (centres undefined),-9%,16µM*
Clc1nc(-c2cccnc2)nc2scc(-c3ccccc3)c12,-4%,-16%
CCOC(=O)c1ccc(N2C(=O)c3[nH]nc(-c4ccccc4)c3C2c2cccs2)cc1 (centres undefined),-1%,8%
COc1ccc(OC)c(S(=O)(=O)N2CC=C(c3c(C)n(CC(=O)N4CCCC4)c4ccccc34)CC2)c1,-6%,?
Cc1ccc2nc(SCc3nnc(-c4ccccc4Br)o3)[nH]c2c1,-30%,20µM*
SMILES,Cruzain Triton,Cruzain inh noDet
COc1ccc(N2CCN(C(CNC(=O)C(=O)NCCCN(C)C)c3cccnc3)CC2)cc1 (centres undefined),-2%,11%
COc1ccc(/C=C/c2nc(C#N)c(NCCc3ccc(OC)c(OC)c3)o2)cc1OC,-20%,-8%
COc1cc(/C=c2\sc3nc(-c4ccncc4)nn3c2=O)ccc1OC(C)=O,-1%,?
Cc1ccc(NC(=O)CN2C(=O)C3(SCC(=O)N3c3cccc(Cl)c3)c3ccccc32)cc1C (centres undefined),-5%,20µM*
O=C(CSCc1ccccc1)N/N=C/c1ccccc1OCc1ccccc1,-1%,1%
O=C(Cc1ccc(Cl)cc1)Nc1ccc(N2CCCC2)cc1,3%,6.3µM*
